Reference: PubChem BioAssay (NCI)
About 83,000 compounds went through this panel and 20% of them were active in at least one assay; those are over-represented in the sample as a whole.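 Single-dose data. Exposure time 48 hours. Values below 10 considered active.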 The source made the active and inactive calls.

Columns and labels:
Test in all cases: NCI-60 one-dose screen, 48 h (100 = growth as untreated, 0 = no growth, -100 = all killed)
Conditions in all cases: 10 µM unless noted
[1] = system: HCT-15 colon
[2] = system: HT29 colon
[3] = system: SNB-75 CNS
[4] = system: SNB-19 CNS
[5] = system: U251 CNS
[6] = system: PC-3 prostate
[7] = system: SK-MEL-5 melanoma
[8] = system: UACC-62 melanoma
[9] = system: LOX IMVI melanoma
[10] = system: SK-MEL-28 melanoma
[11] = system: SK-MEL-2 melanoma
[12] = system: EKVX NSCLC
[13] = system: SN12C renal
[14] = system: UO-31 renal
[15] = system: TK-10 renal
[16] = system: ACHN renal
[17] = system: CAKI-1 renal
[18] = system: CCRF-CEM leukemia
[19] = system: MOLT-4 leukemia

Measured: growth

C=CCN1C(=O)/C(=C/C(=O)OC)S/C1=N\NC(=O)c1cc2ccc1/C=C\c1ccc(cc1)/C=C\2
inactive: [1] 66.9% | [2] 46% | [3] 78.1% | [4] 84.7% | [5] 81.8% | [6] 48.4% | [7] 92.5% | [8] 77.2% | [9] 78.8% | [10] 102% | [11] 97.3% | [12] 90.8% | [13] 86.9% | [14] 75.4% | [15] 108% | [16] 87.9% | [17] 87.8% | [18] 22.9% | [19] 35.4%

O=S(=O)(NCCNc1nccc(-c2c(-c3cccc(F)c3)nc3sccn23)n1)c1ccccc1
inactive: [1] 25.8% | [2] 23.2% | [3] 71.5% | [4] 55.9% | [5] 44% | [6] 33.1% | [7] 19.1% | [8] 24.9% | [9] 36.3% | [10] 54.3% | [11] 51.8% | [12] 53.3% | [13] 40.3% | [14] 15.4% | [15] 59.5% | [16] 26% | [17] 39.1% | [18] 33.6% | [19] 16.6%

O=C(Nc1ccccc1C(=O)N/N=C(\c1ccccc1)c1ccccn1)c1ccc(F)cc1
active: [7] -7.66% | [8] 1.28% | [9] 8.38% | [14] 1.98% | [17] 5.29% | [18] 4.15%
inactive: [1] 32.5% | [2] 25.2% | [3] 16.2% | [4] 25.5% | [5] 17.8% | [6] 36.5% | [10] 33.7% | [11] 37.2% | [12] 16.8% | [13] 26.6% | [15] 49.1% | [16] 14.1% | [19] 12.8%

Nc1n[nH]c2cccc(C#Cc3cccc(C(=O)Nc4cccc(C(F)(F)F)c4)c3)c12
inactive: [1] 64.8% | [2] 38.8% | [3] 77.9% | [4] 104% | [5] 72.8% | [6] 72.3% | [7] 53.8% | [8] 42.7% | [9] 38% | [10] 53.5% | [11] 33.8% | [12] 89.7% | [13] 67.3% | [14] 37.2% | [15] 97.5% | [16] 54.7% | [17] 68.4% | [18] 32.1% | [19] 39.2%

COc1cccc(-c2cc(C(=O)Nc3ccc(/C=C/c4ccc(OC5CCN(C)CC5)cc4)cc3)ccc2OC)c1
inactive: [7] 96% | [8] 69.6% | [10] 41.7% | [11] 98.5% | [12] 27.2% | [14] 37.7% | [16] 60.1% | [17] 109%
active: [1] -61.8% | [2] -60.1% | [3] -50.3% | [4] -11.1% | [5] -92.6% | [6] 8.53% | [9] -86.9% | [13] -78.3% | [15] 1.81% | [18] -10.8% | [19] -36.4%

COc1ccc(C(=O)CSc2nc(-c3cc(OC)ccc3OC)cc(-c3ccc(Cl)cc3)c2C#N)cc1
inactive: [1] 62.7% | [2] 48.3% | [3] 30.9% | [4] 40.3% | [5] 35.7% | [6] 56.8% | [7] 36.6% | [8] 16.8% | [9] 68.5% | [10] 32.1% | [11] 70.8% | [12] 79.7% | [13] 42.6% | [14] 45.9% | [15] 61.9% | [16] 31% | [17] 64.9% | [18] 98.2% | [19] 94.3%

O=C1c2ccc3c4c(ccc(c24)C(=O)N1CCCNCc1ccccc1Cl)C(=O)N(CCCNCc1ccccc1Cl)C3=O
active: [1] -46% | [2] -42.5% | [3] -97.9% | [4] -76.9% | [5] -52.8% | [6] -37.7% | [7] -96.6% | [8] -59.5% | [9] -53.7% | [10] -92.2% | [11] -60.6% | [12] -46.7% | [13] -87.1% | [14] -35% | [15] -54.9% | [16] -39.3% | [17] -12.6% | [18] -15.5% | [19] -24.4%

O=C(/C=C/c1ccc(F)cc1)c1ccc(NC(=O)N2CCN(c3cc4c(cc3F)c(=O)c(C(=O)O)cn4C3CC3)CC2)cc1
inactive: [1] 101% | [2] 98% | [3] 90.7% | [4] 88.1% | [5] 98.9% | [6] 96.6% | [7] 96.8% | [8] 78.2% | [9] 83.7% | [10] 90.6% | [11] 105% | [12] 94.5% | [13] 92.6% | [14] 77.9% | [15] 92.5% | [16] 106% | [17] 95.2% | [18] 90.9% | [19] 99.5%
